Holding throughout (assay): relative enzymatic activity vs untreated control (fraction); higher = less inhibition
Common to all, as to settings: 100 µM; incubation time: 2 h at 37 C

One experiment deals with DNA gyrase. On the procedure:
(§1)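 In vitro enzymatic inhibition assays (ProFoldin kits) for 12 purified essential E. coli enzymes or complexes, each treated with 218 active antibacterial compounds at 100 µM for 2 h at 37°C. Read-outs were fluorescence or absorbance (phosphate detection, dye binding), converted to activity via standard curves and expressed relative to untreated DMSO controls.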

The target of another experiment is DNA helicase (UniProt P0ACB1). As to the method: as §1
DNA helicase, sequence (P0ACB1 whole entry): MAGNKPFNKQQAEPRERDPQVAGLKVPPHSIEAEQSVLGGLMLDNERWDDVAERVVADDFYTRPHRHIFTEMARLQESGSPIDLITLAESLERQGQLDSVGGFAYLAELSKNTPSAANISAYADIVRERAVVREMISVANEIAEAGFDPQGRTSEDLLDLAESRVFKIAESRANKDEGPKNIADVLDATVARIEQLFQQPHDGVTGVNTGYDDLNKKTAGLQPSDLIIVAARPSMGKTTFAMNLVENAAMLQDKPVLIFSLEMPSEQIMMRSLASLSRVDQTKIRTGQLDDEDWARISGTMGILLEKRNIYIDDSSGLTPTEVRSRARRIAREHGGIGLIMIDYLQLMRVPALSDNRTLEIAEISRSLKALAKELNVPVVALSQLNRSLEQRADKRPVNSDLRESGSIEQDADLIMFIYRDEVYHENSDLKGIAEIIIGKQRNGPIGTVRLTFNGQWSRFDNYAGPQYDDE
The target in another experiment is DNA ligase (UniProt B1XA82). As to the method: as §1
DNA ligase, sequence (B1XA82 whole entry): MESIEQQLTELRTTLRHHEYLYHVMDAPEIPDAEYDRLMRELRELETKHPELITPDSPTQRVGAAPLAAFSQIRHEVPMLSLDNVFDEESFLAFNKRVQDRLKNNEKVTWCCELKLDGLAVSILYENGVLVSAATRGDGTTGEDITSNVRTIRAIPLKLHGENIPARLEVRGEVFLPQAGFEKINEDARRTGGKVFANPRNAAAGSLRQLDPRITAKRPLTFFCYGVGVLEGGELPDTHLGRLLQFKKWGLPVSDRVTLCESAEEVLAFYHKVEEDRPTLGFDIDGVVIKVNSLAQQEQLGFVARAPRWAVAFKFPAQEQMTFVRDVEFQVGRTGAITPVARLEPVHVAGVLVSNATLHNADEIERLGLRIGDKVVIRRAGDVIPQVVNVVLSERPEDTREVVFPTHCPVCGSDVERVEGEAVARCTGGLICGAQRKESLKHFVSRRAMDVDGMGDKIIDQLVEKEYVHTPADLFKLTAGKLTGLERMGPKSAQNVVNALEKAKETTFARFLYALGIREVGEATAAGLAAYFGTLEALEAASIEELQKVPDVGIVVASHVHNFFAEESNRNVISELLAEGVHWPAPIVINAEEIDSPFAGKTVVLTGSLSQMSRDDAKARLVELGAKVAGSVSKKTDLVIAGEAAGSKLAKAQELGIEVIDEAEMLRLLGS
The target of a further experiment is DNA polymerase (UniProt P10443). As to the method:
as §1

The target of another experiment is DNA primase (UniProt P0ABS7). On the procedure:
as §1

The next experiment has as its target GlmU (UniProt A7ZTU1). As to the method: as §1
A further experiment addresses Guanlyate kinase (UniProt Q0TBG1). As to the method: as §1
The target of the next experiment is MurA (UniProt Q3YX52). As to the method:
as §1

In a further experiment the target is T1, MurD (UniProt P14900).
T1 sequence (whole entry): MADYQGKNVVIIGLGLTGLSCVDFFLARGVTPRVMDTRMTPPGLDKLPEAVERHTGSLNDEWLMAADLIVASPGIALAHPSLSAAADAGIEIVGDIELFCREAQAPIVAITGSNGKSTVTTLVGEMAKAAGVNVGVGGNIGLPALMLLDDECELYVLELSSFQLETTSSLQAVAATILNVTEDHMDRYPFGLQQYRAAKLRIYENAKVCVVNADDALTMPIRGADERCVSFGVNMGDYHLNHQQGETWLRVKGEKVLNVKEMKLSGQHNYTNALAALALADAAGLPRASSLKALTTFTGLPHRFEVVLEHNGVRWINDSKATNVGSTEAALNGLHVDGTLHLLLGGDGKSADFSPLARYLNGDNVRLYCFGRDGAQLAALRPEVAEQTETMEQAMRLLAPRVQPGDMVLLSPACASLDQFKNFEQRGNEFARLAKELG
As to the method: as §1

In a further experiment the target is T2, MurF (UniProt P11880).
T2 sequence (whole entry): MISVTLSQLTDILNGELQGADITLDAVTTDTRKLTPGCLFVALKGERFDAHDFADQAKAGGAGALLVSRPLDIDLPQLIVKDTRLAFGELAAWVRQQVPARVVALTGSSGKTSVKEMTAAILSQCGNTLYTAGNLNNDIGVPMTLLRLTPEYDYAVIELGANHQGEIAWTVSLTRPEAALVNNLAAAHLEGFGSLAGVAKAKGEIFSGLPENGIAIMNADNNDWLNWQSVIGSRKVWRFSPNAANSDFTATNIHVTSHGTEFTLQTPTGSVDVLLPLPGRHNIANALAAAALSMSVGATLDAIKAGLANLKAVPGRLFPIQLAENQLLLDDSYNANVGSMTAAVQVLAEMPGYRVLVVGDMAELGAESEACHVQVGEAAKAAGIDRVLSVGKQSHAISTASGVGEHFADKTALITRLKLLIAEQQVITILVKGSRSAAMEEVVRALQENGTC
On the procedure: as §1

Another experiment relates to RNA polymerase. On the procedure:
as §1

± gives the standard deviation of the averaged measurements.

DNA polymerase, sequence (P10443 whole entry): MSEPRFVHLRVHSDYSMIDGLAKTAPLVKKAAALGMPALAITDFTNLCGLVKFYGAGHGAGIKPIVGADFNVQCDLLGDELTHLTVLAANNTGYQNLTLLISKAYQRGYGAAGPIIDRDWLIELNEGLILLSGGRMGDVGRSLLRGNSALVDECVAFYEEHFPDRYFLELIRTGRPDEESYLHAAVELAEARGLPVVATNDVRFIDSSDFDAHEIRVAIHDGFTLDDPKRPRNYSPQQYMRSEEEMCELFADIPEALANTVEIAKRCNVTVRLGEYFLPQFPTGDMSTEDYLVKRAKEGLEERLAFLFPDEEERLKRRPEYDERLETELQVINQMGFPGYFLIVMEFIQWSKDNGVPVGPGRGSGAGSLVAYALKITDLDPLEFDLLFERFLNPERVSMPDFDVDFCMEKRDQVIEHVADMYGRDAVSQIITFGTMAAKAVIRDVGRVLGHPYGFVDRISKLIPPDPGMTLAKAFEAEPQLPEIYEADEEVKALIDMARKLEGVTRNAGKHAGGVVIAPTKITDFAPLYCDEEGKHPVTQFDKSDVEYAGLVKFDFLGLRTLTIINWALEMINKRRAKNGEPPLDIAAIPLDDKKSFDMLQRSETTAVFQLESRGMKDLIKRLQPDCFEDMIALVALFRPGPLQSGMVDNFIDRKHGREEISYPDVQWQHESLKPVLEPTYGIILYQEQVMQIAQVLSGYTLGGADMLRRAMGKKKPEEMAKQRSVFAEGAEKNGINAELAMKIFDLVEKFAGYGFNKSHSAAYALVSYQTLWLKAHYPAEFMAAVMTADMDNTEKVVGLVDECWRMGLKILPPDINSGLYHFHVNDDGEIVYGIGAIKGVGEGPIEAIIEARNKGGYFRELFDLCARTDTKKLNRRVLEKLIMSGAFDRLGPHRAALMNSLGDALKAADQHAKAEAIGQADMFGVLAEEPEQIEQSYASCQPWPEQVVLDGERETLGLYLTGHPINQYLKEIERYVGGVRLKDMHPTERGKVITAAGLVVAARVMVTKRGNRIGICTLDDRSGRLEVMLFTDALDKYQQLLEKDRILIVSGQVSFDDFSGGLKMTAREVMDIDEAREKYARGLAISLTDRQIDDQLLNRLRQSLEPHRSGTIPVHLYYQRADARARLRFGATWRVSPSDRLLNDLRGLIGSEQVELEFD
MurA, sequence (Q3YX52 whole entry): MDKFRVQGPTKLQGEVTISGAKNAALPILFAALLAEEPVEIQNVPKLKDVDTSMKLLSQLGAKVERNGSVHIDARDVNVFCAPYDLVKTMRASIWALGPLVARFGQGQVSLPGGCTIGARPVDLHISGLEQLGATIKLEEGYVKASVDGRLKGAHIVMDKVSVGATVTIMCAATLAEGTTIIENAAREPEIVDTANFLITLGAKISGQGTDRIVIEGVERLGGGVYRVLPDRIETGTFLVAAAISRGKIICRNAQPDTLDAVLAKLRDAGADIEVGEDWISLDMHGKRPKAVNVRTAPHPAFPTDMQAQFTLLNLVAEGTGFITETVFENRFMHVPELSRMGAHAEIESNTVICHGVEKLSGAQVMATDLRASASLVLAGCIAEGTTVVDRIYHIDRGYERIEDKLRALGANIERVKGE
DNA primase, sequence (P0ABS7 whole entry): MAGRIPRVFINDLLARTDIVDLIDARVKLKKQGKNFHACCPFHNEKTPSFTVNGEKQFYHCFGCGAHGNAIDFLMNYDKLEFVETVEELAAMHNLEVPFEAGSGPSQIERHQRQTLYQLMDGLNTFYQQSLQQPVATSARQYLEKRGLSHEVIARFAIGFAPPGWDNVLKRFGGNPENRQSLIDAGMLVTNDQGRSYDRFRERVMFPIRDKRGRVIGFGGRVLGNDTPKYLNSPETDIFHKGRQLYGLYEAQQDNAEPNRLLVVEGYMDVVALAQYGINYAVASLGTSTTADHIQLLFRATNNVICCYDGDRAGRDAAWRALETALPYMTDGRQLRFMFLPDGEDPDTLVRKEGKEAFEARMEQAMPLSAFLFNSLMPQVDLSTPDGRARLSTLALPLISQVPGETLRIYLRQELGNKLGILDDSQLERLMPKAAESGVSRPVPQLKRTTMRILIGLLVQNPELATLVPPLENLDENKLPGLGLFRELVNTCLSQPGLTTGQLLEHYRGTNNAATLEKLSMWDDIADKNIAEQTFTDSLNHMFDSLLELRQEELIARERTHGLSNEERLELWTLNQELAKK
Guanlyate kinase, sequence (Q0TBG1 whole entry): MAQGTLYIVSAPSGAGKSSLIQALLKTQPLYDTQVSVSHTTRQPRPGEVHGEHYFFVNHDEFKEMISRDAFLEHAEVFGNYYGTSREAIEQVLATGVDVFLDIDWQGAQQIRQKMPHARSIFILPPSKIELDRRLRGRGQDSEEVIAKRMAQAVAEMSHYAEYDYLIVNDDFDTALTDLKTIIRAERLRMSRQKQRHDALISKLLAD
GlmU, sequence (A7ZTU1 whole entry, looked up): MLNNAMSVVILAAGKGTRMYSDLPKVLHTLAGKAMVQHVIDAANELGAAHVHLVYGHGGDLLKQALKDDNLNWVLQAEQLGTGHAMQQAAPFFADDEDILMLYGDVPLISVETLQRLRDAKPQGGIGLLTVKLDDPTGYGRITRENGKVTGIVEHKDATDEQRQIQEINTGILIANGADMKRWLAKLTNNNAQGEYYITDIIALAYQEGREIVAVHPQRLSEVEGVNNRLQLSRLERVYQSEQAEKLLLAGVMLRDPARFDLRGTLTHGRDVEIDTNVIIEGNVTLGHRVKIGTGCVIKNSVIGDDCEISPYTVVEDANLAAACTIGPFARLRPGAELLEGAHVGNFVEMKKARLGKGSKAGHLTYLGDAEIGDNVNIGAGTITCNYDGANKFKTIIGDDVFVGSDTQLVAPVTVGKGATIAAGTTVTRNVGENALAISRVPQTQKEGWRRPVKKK

With `Nc1nc(C(=CCC(=O)O)C(=O)NC2C(=O)N3C(C(=O)O)=CCSC23)cs1` (configuration not stated), the relative enzymatic activity in the experiment on DNA gyrase turned out to be 0.16 ± 0.14; in the experiment with DNA helicase it was 0.257 ± 0.0059; with DNA ligase, 1.1 ± 0.24; with DNA polymerase it was 0.742 ± 0.27; in the experiment with DNA primase, 0.682 ± 0.082; in the experiment with GlmU, 0.934 ± 0.01. In addition, the relative enzymatic activity in the experiment with Guanlyate kinase was determined as 0.901 ± 0.03; with MurA, 0.0583 ± 0.02; in the experiment with MurD, 0.575 ± 0.39; with MurF it was 0.958 ± 0.24; in the experiment with RNA polymerase, 0.292 ± 0.037.

On to `N[C@@H]1CN(c2c(F)cc3c(=O)c(C(=O)O)cn([C@@H]4C[C@@H]4F)c3c2Cl)CC12CC2`, for which the relative enzymatic activity in the experiment on DNA gyrase was determined as 0.186 ± 0.26; with DNA helicase it was 0.435 ± 0.025; with DNA ligase, 0.852 ± 0.06; in the experiment with DNA polymerase it was 1.1 ± 0.085; with DNA primase it was 0.84 ± 0.012; with GlmU, 0.987 ± 0.012. The relative enzymatic activity with Guanlyate kinase is 1 ± 0.11; with MurA it was 0.524 ± 0.094; with MurD it was 0.591 ± 0.41; with MurF, 1.31 ± 0.28; in the experiment with RNA polymerase, 0.979 ± 0.15.

For the compound `CC1CCc2cc(F)cc3c(=O)c(C(=O)O)cn1c23` (configuration not stated), the relative enzymatic activity was 0.0609 ± 0.086 in the experiment on DNA gyrase; 0.593 ± 0.15 in the experiment with DNA helicase; 0.937 ± 0.35 in the experiment with DNA ligase; 1.41 ± 0.53 with DNA polymerase; 0.655 ± 0.13 with DNA primase; 0.9984 ± 0.0089 in the experiment with GlmU. Besides, the relative enzymatic activity with Guanlyate kinase came to 1.03 ± 0.1; in the experiment with MurA, 0.715 ± 0.16; in the experiment with MurD it was 0.568 ± 0.39; with MurF, 0.97 ± 0.2; with RNA polymerase, 1.04 ± 0.22.

Consider `CCC(C)C1NC(=O)C(CCNCS(=O)(=O)[O-])NC(=O)C(NC(=O)C(CCNCS(=O)(=O)[O-])NC(=O)C(NC(=O)C(CCNCS(=O)(=O)[O-])NC(=O)CCCCC(C)C)C(C)O)CCNC(=O)C(C(C)O)NC(=O)C(CCNCS(=O)(=O)[O-])NC(=O)C(CCNCS(=O)(=O)[O-])NC(=O)C(C(C)CC)NC1=O.[Na+].[Na+].[Na+].[Na+].[Na+]` (configuration not stated), for which the relative enzymatic activity in the experiment with DNA gyrase amounted to 1.1 ± 0.088; in the experiment with DNA helicase it was 0.615 ± 0.27; with DNA ligase it was 1.08 ± 0.17; in the experiment with DNA polymerase, 1.32 ± 0.34; with DNA primase it was 0.766 ± 0.23; with GlmU, 0.983 ± 0.022. The relative enzymatic activity in the experiment with Guanlyate kinase was determined as 1 ± 0.023; in the experiment with MurA, 0.564 ± 0.14; in the experiment with MurD, 0.591 ± 0.39; in the experiment with MurF, 1.03 ± 0.3; with RNA polymerase, 0.919 ± 0.029.

As to `CON=C(C(=O)NC1C(=O)N2C(C(=O)[O-])=C(CSc3nc(=O)c([O-])nn3C)CSC12)c1csc(N)n1.O.O.O.[Na+].[Na+]` (configuration not stated), the relative enzymatic activity with DNA gyrase came out at 0.7 ± 0.45; in the experiment with DNA helicase, 0.48 ± 0.015; in the experiment with DNA ligase, 1.29 ± 0.4; with DNA polymerase, 1.13 ± 0.23; with DNA primase, 0.69 ± 0.18; with GlmU it was 0.996 ± 0.014. The relative enzymatic activity with Guanlyate kinase was found to be 0.914 ± 0.065; in the experiment with MurA, 0.124 ± 0.03; with MurD, 0.583 ± 0.4; with MurF it was 0.955 ± 0.21; with RNA polymerase it was 0.843 ± 0.073.

In the case of `CN1CCN(c2c(F)cc3c(=O)c(C(=O)O)cn4c3c2OCN4C)CC1`, the relative enzymatic activity was 0.115 ± 0.16 in the experiment on DNA gyrase; 0.53713 ± 0.00022 with DNA helicase; 0.908 ± 0.041 in the experiment with DNA ligase; 1.17 ± 0.21 with DNA polymerase; 0.86 ± 0.01 with DNA primase; 0.97 ± 0.023 with GlmU. Besides, the relative enzymatic activity with Guanlyate kinase was 0.958 ± 0.14; with MurA, 0.585 ± 0.19; with MurD it was 0.624 ± 0.43; with MurF, 1.17 ± 0.022; in the experiment with RNA polymerase, 0.816 ± 0.086.

`Cc1nnc(SCC2=C(C(=O)O)N3C(=O)[C@@H](NC(=O)Cn4cnnn4)[C@H]3SC2)s1`: the relative enzymatic activity with DNA gyrase came to 0.719 ± 0.43; in the experiment with DNA helicase, 0.348 ± 0.37; in the experiment with DNA ligase it was 0.987 ± 0.14; in the experiment with DNA polymerase, 1.17 ± 0.26; with DNA primase it was 0.792 ± 0.035; with GlmU it was 0.995 ± 0.059. Also, the relative enzymatic activity with Guanlyate kinase came to 0.9645 ± 0.0053; in the experiment with MurA, 0.137 ± 0.029; with MurD it was 0.604 ± 0.41; in the experiment with MurF, 0.96 ± 0.22; with RNA polymerase, 0.862 ± 0.057.

For the origin of these results see the supplement of paper PMC9446081.
